# Assay results from PubChem BioAssay (NCI).
# The panel holds about 83,000 compounds, 20% with a hit somewhere; the sample as a whole holds those more often.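 Activity criterion: percent growth below 10, measured after cells in 96-well plates were exposed to a single compound concentration for 48 hours.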 Values without a mark were called inactive. Calls of active or inactive are those of the source.
# Assays:
# Test in all cases: NCI-60 one-dose screen, 48 h (100 = growth as untreated, 0 = no growth, -100 = all killed)
# Details in all cases: 10 µM unless noted
# SR leukemia = tested on: SR leukemia
# RPMI-8226 leukemia = tested on: RPMI-8226 leukemia
# OVCAR-8 ovarian = tested on: OVCAR-8 ovarian
# OVCAR-5 ovarian = tested on: OVCAR-5 ovarian
# OVCAR-4 ovarian = tested on: OVCAR-4 ovarian
# SK-OV-3 ovarian = tested on: SK-OV-3 ovarian
# IGROV1 ovarian = tested on: IGROV1 ovarian
# OVCAR-3 ovarian = tested on: OVCAR-3 ovarian
# HS 578T breast = tested on: HS 578T breast
# NCI/ADR-RES ovarian = tested on: NCI/ADR-RES ovarian
SMILES,growth (SR leukemia),growth (RPMI-8226 leukemia),growth (OVCAR-8 ovarian),growth (OVCAR-5 ovarian),growth (OVCAR-4 ovarian),growth (SK-OV-3 ovarian),growth (IGROV1 ovarian),growth (OVCAR-3 ovarian),growth (HS 578T breast),growth (NCI/ADR-RES ovarian)
Cc1cc2nc3c4cc(N)ccc4n(CCN(C)C)c3nc2cc1C,-0.184% (active),-7.46% (active),13.7%,18.5%,14.6%,18.4%,3.64% (active),22.3%,41.8%,2.88% (active)
CC(C)(C)c1ccc(OCCCCCCCN2CCNCC2)cc1,-10.4% (active),-17% (active),71.3%,68.5%,54%,81.5%,52%,62%,24.9%,71.7%
CCN1CCN(c2nc(C)cc(N(CCCNc3ccnc4cc(Cl)ccc34)Cc3ccco3)n2)CC1,-16.5% (active),8.04% (active),58.5%,79.7%,59.7%,97.2%,51.2%,53%,70.3%,55.8%
COc1ccc(/C=C/C(=O)NCCO)cc1,91.9%,105%,96.4%,88.2%,103%,94.2%,98.3%,101%,92.4%,104%
CCOc1ccc(NC(=O)c2ccoc2COc2ccccc2)cc1,113%,91.8%,104%,103%,101%,106%,93.5%,109%,105%,102%
Cc1ccncc1C(=O)O,120%,108%,95.5%,94.7%,96%,137%,99.6%,101%,96.5%,96.8%
N#C/C(=C\c1ccc(-c2ccc(Br)cc2)o1)c1nc(-c2cccs2)cs1,90.4%,92.8%,106%,95.6%,96.3%,111%,88.1%,110%,108%,95%
COc1ccc2c3c(c4ccccc4cc13)C(=O)N(CCN(C)CCN)C2=O,-31.8% (active),-45.1% (active),-52.5% (active),-65.9% (active),-79.4% (active),-6.29% (active),-48.4% (active),-62.5% (active),24.8%,-7.12% (active)
C[C@]12CC[C@@H]3c4ccc(O)cc4CC[C@H]3[C@@H]1C[C@H](O)[C@@H]2O,99.2%,98.6%,103%,85.5%,99.8%,120%,98%,90.3%,86.6%,102%
Nc1nc(Br)nc2c1ncn2C1CC(O)C(CO)O1 (stereo not given),52.2%,73.5%,35.9%,76.3%,81.9%,94.2%,96.3%,80.9%,91.7%,22.3%
Nc1c2c(nc3ccc(Cl)cc13)CC(c1ccccc1)CC2=O (stereo not given),14.3%,25.8%,72.1%,73.2%,89.2%,76.9%,38.3%,20.6%,73.5%,22.5%
O=C1/C(=C\c2ccc(Br)o2)SC(=S)N1CCc1ccc(O)cc1,66.9%,26.6%,97.2%,80%,65.3%,86.5%,62.6%,62.9%,93.2%,98.7%
CC[C@H](CC[C@@H](C)[C@H]1CC[C@H]2[C@@H]3/C(=C/c4cccnc4)C(=O)C4=CC(=O)CC[C@]4(C)[C@H]3CC[C@]12C)C(C)C,62.4%,74.4%,64.5%,105%,100%,112%,95.6%,102%,107%,90.5%
C#CCN=C[C@]12CC[C@@H](C(=C)C)[C@@H]1[C@H]1CC[C@@H]3[C@@]4(C)CCC(=O)C(C)(C)[C@@H]4CC[C@@]3(C)[C@]1(C)CC2,36.5%,33%,57.2%,115%,53.5%,91.8%,-10.9% (active),62.3%,87.8%,64.2%
COC(=O)[C@]12CC[C@@H](C)[C@H](C)[C@@H]1C1=CC[C@@H]3[C@@]4(C)C[C@@H](O)[C@H](O)[C@@](C)(CO)C4=CC[C@@]3(C)[C@]1(C)CC2,-24.8% (active),-15.2% (active),-22.9% (active),-66% (active),-55.5% (active),-5.82% (active),-40% (active),-61.8% (active),-35.1% (active),-45.6% (active)
COc1ccc2c(c1)c(-c1nc(-c3c[nH]c4ncccc34)cs1)cn2CCNC(=O)OC(C)(C)C,62.7%,41.2%,45.7%,104%,55.7%,110%,61.1%,84.4%,76.3%,56.6%
COc1cc(/C=C2\C(=O)N(CC(O)COc3cc(O)c4c(=O)cc(-c5ccccc5)oc4c3)c3ccccc32)cc(OC)c1O (stereo not given),45.9%,57.9%,77%,113%,78.7%,111%,51.3%,69.5%,85.1%,87.5%
CCN1CCN(C(=O)[C@]23CCC(C)(C)C[C@@H]2C2=CC[C@@H]4[C@@]5(C)C/C(=C/c6ccncc6)C(=O)C(C)(C)[C@@H]5CC[C@@]4(C)[C@]2(C)CC3)CC1,-29.1% (active),-32.1% (active),7.29% (active),-20.4% (active),6.7% (active),16.2%,-9.63% (active),-85.7% (active),-23.6% (active),-49.2% (active)
COc1cc2nc(Cl)nc(Nc3cccc(C(=O)/C=C/c4ccc(Cl)cc4)c3)c2cc1OC,10.4%,0.0429% (active),78.9%,85.5%,70.8%,89%,68.3%,48.8%,101%,65.7%
